The full ranking holds about 25,000 sequences; the median of “ln(normalized median fluorescence intensity)” is about 7.1, and the highest 2% start at about 10. This excerpt belongs to a sample that is enriched for the highest values.

The subject of this test is PfSIP2 AP2 domain 1 (GST-tagged). Kind of test: gcPBM binding intensity (ln(normalized median fluorescence intensity)); higher = stronger DNA binding. Put shortly: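 Binding intensity is the highest Masliner-normalised natural-log median intensity over replicate spots in either probe orientation. To obtain it, GST-tagged P. falciparum DNA-binding domains made in E. coli were incubated for 1 h on an Agilent 4 × 180k array of primer-extended double-stranded 36-bp intergenic genomic probes plus negative controls. Detection used Alexa488 anti-GST antibody with scanning at 488 nm.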
On to “ATATGTACAAGTTATACACACATGTACAGTTATATA [CACACA_site6706]”, for which the “gcPBM binding intensity (ln)” value amounted to 7.11. Consider “AACACACACATATATATATATATATATATATATATA [GTGCAC_negctrl_site573]”, for which the “gcPBM binding intensity (ln)” value was 9.64. As for TTTCTTTTTAAATAGGTGCATATTTTTATAAATATA, the “gcPBM binding intensity (ln)” value came out at 11. Take “AATAATGAAAAATCAAATAACCTAAATTACAACTGT [XGTACX_negctrl_site65]”: the “gcPBM binding intensity (ln)” value is 6.91.

With “AGATCATAATATTATACACACATTATGTATATGTAA [CACACA_site1490]”, the “gcPBM binding intensity (ln)” value worked out at 6.84. Under “TATGTGTATTTATTTGCATGTTGGTTGTATTTTTTC [TGCATGCA_site479]” stands 6.93; under “GTTATAATTGAACTAGTGCATAAATATATTTTAATT [GTGCAC_site9851]”, 9.01. Under “AATACGGCAAACATTAAAAAATATAATAACAATAAA [CACACA_negctrl_site868]” stands 6.96. Consider “TAAAATATTATCTACGCACACATTAAAATAAAAAAA [CACACA_site3709]”, for which the “gcPBM binding intensity (ln)” value is 7.17. As for “TTAACATCTTCGTTGACACACAAAAAAAAAAATAAT [CACACA_site1819]”, the “gcPBM binding intensity (ln)” value came out at 7.1. As to “AAAAAAAAAAAAAGAACACACACAGTGCACATTCGG [CACACA_site8163]”, the “gcPBM binding intensity (ln)” value is 10.6. Turning to “ACAATATTTTTTTATAAACACACATATATATAAATA [CACACA_site9175]”, the “gcPBM binding intensity (ln)” value was found to be 7.18. In the case of CCATGTAGTGAATAGGTGCATATCAAAAAAAAAAAA it was 11; in that of “TTTAATTGATAATGAAGACAATTATATGCATCCAAA [TGCATGCA_negctrl_site138]”, 6.79. Under “TATATATATGTGTTTACACACAATAATGAATTAAAA [CACACA_site4659]” stands 7.28; under ACATATAATAAAATAGTGCATTGTTAGTTTTATATA, 9.85.

Take “TAAAGAAAAATATAAAGTACAAAAATAAAAAAAATA [XGTACX_site8226]”: the “gcPBM binding intensity (ln)” value stood at 6.93.

For the sequence “AAAAAAAAAAAAGATACACACAAAAATGGATATATA [CACACA_site7069]”, the “gcPBM binding intensity (ln)” value came out at 6.77. In the case of “CAAATAATATTATGAAGTACTTCAAATTTTGAAAGA [XGTACX_site2530]” it was 6.98; in that of “CCTTTCCTTTTATAAGTGCATATAACAAATGTATAC [GTGCAC_site9872]”, 8.88; in that of “TTGTTGTATTATTTATGTACATATGTATATGTATAT [XGTACX_site1315]”, 7.17. For “TATATATATATAATATGTACATATAATCAACATTTT [XGTACX_site3915]”, the “gcPBM binding intensity (ln)” value came out at 8.68. Under “AAATAAAAGATATTTTTACACACTTTTGATGAGATC [CACACA_site9000]” stands 6.75; under “CACCCATAAATATACACACGCACAACACAAAATAAA [CACACA_site2903]”, 7.52; under “ATAATAAAAAAAAATGCACACATATATATATATATA [CACACA_site8766]”, 9.29. As to “ATATATATATATAGTGCACACTTAAGAATATAAAGA [CACACA_site4771]”, the “gcPBM binding intensity (ln)” value was 10.2.

(Values after the supplement of paper PMC11417369.)
